Measured values taken from paper PMC7862700, “An all-to-all approach to the identification of sequence-specific readers for epigenetic DNA modifications on cytosine”.

What was measured:
Assay in all cases: DAPPL (digital affinity profiling via proximity ligation, sequencing); 10 mM Tris-HCl pH 7.5, 50 mM NaCl, 1 mM DTT, 4% glycerol, room temperature, 30 min; GST-TFs on glutathione beads, 16-mer random dsDNA library, 0.1% formaldehyde crosslink after washing; high values mean tight binding
Conditions in all cases: protein: recombinant; tags: N-terminal GST; dsDNA, one strand shown
FEV = target: T1, FEV (Homo sapiens, UniProt Q99581 1-238)
T1 sequence: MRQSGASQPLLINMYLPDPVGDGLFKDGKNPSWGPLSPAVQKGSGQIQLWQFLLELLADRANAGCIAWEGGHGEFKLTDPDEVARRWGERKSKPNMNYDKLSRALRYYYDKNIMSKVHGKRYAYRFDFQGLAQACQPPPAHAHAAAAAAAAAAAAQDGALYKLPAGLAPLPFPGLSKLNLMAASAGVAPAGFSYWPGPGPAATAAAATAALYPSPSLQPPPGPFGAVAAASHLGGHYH
In short: (§1)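 Binding signal is given per hexamer as its read frequency for a factor divided by its frequency in the tag-only sample. GST-fused human transcription factors were expressed in yeast, captured on glutathione beads, barcoded with DNA and pooled with that sample, then incubated with 200 nmole of a 16-mer random double-stranded DNA library in Tris/NaCl/DTT/glycerol buffer for 30 min at room temperature. The pools were then washed, crosslinked, proximity-ligated, amplified by PCR and sequenced on an Illumina NextSeq500.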

ETV5 = ETV5 (Homo sapiens, UniProt P41161 1-510)
ETV5, sequence (P41161 whole entry): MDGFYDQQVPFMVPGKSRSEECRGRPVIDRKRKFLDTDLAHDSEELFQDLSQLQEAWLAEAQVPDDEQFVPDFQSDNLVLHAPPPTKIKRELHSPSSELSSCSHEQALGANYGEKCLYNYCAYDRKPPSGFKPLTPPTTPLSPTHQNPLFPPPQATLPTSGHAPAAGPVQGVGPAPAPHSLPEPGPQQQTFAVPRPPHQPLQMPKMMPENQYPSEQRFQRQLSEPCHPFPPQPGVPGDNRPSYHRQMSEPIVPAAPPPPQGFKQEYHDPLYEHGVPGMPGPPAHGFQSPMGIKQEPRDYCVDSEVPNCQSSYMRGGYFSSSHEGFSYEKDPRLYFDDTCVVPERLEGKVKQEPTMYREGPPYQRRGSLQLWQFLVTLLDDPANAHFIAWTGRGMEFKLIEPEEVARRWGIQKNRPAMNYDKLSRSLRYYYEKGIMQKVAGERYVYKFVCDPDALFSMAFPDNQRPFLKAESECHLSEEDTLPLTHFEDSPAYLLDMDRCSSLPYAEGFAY
In short: as §1

SPIC = target: T2, SPIC (Homo sapiens, UniProt Q8N5J4 1-248)
T2 sequence: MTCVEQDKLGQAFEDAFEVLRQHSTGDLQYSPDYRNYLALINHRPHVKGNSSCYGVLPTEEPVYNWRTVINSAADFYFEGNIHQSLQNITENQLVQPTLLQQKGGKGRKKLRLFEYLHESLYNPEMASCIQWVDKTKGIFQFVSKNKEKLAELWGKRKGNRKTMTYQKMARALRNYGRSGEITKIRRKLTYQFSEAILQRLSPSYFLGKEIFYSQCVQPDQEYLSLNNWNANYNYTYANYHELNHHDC
In short: as §1

ELF4 = ELF4 (Homo sapiens, UniProt Q99607 1-663)
ELF4, sequence (Q99607 whole entry): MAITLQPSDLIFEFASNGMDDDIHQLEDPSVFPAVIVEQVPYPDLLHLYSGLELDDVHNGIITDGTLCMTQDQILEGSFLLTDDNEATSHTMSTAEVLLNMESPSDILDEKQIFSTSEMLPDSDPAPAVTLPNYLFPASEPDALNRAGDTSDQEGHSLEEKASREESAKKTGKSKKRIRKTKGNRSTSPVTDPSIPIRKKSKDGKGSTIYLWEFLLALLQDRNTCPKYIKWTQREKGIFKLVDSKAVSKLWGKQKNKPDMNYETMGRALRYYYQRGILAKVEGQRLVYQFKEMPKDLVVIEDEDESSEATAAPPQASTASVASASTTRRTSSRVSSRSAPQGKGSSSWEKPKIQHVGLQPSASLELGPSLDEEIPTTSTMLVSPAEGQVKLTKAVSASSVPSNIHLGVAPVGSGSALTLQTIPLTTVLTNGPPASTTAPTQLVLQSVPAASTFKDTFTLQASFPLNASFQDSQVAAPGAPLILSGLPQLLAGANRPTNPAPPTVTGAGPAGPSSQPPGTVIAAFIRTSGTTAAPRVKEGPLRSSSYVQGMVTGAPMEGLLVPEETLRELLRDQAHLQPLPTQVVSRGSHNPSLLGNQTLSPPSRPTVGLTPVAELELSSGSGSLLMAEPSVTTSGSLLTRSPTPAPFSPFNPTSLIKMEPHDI
In short: as §1

ELK4 = target: T3, ELK4 (Homo sapiens, UniProt P28324-2 1-405)
T3 sequence: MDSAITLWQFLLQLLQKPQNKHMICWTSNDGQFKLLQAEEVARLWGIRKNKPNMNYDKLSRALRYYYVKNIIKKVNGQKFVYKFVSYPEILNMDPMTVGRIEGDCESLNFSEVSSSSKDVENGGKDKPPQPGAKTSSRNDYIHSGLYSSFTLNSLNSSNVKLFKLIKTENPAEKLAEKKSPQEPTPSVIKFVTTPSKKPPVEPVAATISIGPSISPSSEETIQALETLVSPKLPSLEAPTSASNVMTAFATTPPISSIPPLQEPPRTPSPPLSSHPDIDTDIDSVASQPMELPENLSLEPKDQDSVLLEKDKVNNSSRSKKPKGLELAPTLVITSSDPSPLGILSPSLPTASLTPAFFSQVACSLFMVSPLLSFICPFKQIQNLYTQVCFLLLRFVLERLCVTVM
In short: as §1

ETV2 = target: T4, ETV2 (Homo sapiens, UniProt O00321 1-342)
T4 sequence: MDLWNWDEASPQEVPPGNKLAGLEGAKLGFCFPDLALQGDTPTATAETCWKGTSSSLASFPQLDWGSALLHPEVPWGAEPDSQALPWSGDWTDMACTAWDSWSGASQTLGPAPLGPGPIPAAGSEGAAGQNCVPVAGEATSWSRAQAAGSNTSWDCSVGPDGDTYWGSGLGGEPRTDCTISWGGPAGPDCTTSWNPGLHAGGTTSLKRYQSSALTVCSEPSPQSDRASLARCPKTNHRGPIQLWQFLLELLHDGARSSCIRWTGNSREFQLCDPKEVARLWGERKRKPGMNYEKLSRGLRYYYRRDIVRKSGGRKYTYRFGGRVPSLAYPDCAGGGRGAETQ
In short: as §1

ELF3 = target: T5, ELF3 (Homo sapiens, UniProt P78545 1-371)
T5 sequence: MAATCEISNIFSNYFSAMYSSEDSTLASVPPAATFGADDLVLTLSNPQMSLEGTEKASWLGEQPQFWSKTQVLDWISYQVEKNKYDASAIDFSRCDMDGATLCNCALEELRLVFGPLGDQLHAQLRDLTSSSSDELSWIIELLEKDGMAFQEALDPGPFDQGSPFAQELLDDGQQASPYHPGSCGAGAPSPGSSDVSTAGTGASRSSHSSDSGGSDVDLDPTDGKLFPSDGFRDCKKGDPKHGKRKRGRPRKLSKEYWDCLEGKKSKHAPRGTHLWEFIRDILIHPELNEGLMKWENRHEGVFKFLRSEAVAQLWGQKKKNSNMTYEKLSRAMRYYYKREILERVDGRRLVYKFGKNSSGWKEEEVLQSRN
In short: as §1

ETV1 = ETV1 (Homo sapiens, UniProt P50549 1-477)
ETV1, sequence (P50549 whole entry): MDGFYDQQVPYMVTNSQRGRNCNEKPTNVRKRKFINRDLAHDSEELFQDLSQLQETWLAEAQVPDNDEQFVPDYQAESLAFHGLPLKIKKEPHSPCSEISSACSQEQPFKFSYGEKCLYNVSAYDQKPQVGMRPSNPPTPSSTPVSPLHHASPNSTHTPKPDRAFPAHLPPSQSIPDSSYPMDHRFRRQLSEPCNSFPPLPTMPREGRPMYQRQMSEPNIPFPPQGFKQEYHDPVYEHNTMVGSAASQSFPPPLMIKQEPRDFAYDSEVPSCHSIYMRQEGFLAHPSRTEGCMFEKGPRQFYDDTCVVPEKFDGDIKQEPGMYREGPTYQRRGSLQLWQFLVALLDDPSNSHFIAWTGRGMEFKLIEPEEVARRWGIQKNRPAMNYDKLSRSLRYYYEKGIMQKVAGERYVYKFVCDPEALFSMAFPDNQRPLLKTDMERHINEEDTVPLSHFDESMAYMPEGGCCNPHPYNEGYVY
In short: as §1

ERF = target: T6, ERF (Homo sapiens, UniProt P50548 1-548)
T6 sequence: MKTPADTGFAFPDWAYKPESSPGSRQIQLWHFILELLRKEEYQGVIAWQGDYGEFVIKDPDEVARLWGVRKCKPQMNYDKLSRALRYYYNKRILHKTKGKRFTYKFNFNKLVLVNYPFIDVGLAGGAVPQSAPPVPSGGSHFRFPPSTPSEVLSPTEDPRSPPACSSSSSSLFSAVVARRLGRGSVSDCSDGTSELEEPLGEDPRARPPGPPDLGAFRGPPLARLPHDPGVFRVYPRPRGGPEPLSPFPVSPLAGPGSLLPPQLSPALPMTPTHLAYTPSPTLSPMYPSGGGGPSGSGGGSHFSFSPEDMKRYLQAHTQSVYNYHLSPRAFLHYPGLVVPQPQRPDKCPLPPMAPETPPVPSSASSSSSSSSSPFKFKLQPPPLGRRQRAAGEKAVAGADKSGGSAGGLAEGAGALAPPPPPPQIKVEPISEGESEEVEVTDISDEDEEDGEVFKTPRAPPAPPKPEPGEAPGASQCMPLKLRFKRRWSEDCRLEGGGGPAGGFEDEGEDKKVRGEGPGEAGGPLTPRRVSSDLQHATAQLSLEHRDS
In short: as §1

ETV3L = target: T7, ETV3L (Homo sapiens, UniProt Q6ZN32 1-361)
T7 sequence: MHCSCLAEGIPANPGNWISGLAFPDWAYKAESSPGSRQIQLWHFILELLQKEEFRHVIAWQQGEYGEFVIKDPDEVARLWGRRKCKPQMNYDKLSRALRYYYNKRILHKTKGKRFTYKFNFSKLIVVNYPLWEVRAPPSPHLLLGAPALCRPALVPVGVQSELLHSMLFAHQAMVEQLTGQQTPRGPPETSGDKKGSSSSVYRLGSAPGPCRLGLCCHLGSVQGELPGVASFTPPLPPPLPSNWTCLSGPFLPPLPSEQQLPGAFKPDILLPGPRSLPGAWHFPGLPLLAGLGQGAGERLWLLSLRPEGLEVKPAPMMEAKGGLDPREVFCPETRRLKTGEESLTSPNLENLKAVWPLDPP
In short: as §1

ETS2 = target: T8, ETS2 (Homo sapiens, UniProt P15036 1-469)
T8 sequence: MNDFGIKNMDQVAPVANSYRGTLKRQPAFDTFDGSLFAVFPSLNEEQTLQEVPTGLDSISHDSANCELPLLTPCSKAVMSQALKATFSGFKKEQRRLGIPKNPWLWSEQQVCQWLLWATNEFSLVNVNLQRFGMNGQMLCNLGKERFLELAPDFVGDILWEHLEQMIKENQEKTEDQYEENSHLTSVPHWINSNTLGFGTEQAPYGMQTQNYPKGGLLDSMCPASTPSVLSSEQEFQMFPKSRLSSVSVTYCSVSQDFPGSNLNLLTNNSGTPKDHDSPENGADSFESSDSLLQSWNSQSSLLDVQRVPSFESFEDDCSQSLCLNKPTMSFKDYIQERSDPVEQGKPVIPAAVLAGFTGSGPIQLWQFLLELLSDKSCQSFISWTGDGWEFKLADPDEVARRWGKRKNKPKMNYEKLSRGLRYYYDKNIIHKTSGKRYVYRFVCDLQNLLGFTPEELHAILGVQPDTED
In short: as §1

SPDEF = target: T9, SPDEF (Homo sapiens, UniProt O95238 1-335)
T9 sequence: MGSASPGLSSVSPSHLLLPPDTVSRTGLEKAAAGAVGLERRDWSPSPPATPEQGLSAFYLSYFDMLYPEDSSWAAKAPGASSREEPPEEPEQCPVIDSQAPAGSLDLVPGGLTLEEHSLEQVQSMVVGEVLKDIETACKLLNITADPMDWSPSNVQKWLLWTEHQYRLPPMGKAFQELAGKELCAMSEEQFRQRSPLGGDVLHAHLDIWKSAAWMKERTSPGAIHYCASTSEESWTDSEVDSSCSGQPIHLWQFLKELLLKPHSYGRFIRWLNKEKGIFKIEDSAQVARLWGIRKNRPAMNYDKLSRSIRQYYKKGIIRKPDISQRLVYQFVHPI
In short: as §1

ETV7 = target: T10, ETV7 (Homo sapiens, UniProt Q9Y603 1-341)
T10 sequence: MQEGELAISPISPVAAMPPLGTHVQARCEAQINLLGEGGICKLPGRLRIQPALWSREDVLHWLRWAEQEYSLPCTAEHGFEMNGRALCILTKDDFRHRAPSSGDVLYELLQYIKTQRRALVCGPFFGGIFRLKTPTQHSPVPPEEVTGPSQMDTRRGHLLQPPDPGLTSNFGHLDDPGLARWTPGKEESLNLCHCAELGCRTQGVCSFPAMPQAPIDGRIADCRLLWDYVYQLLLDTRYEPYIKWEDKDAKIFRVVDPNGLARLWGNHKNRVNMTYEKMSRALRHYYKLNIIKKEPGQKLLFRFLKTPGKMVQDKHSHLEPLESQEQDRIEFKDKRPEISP
In short: as §1

ELF5 = target: T11, ELF5 (Homo sapiens, UniProt Q9UKW6-2 1-255)
T11 sequence: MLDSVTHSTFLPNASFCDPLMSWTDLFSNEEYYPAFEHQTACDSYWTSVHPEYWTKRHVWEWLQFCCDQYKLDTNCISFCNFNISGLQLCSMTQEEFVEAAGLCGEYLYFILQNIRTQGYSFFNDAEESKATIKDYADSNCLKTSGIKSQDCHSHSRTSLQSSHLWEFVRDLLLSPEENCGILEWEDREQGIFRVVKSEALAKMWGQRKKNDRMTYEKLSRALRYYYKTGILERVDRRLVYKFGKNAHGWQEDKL
In short: as §1

ETV3 = target: T12, ETV3 (Homo sapiens, UniProt P41162-2 1-143)
T12 sequence: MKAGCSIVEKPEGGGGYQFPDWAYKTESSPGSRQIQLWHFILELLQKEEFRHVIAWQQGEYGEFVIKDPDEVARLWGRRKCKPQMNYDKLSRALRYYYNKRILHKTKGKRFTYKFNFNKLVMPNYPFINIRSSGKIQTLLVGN
In short: as §1

ETV6 = ETV6 (Homo sapiens, UniProt P41212 1-452)
ETV6, sequence (P41212 whole entry): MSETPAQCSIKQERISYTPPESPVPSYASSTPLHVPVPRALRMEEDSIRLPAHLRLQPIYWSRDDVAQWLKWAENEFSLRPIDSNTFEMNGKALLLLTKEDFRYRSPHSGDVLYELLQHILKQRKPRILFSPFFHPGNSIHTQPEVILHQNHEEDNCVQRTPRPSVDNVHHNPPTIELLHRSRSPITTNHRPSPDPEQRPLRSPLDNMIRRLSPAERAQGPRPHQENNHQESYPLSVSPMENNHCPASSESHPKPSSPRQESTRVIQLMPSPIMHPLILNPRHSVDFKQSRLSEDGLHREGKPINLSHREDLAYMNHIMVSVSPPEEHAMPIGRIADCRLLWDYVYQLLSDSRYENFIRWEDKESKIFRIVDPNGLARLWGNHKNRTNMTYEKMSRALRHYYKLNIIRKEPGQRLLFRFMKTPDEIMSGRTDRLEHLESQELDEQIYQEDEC
In short: as §1

| Sequence | binding signal (FEV) | binding signal (ETV5) | binding signal (SPIC) | binding signal (ELF4) | binding signal (ELK4) | binding signal (ETV2) | binding signal (ELF3) | binding signal (ETV1) | binding signal (ERF) | binding signal (ETV3L) | binding signal (ETS2) | binding signal (SPDEF) | binding signal (ETV7) | binding signal (ELF5) | binding signal (ETV3) | binding signal (ETV6) |
| --- | --- | --- | --- | --- | --- | --- | --- | --- | --- | --- | --- | --- | --- | --- | --- | --- |
| GTACAA | 1.11 fold enrichment (6-mer frequency, TF over GST control) | 1.08 fold enrichment (6-mer frequency, TF over GST control) | 1.12 fold enrichment (6-mer frequency, TF over GST control) | 1.09 fold enrichment (6-mer frequency, TF over GST control) | 1.18 fold enrichment (6-mer frequency, TF over GST control) | 1.19 fold enrichment (6-mer frequency, TF over GST control) | 1.08 fold enrichment (6-mer frequency, TF over GST control) | 1.09 fold enrichment (6-mer frequency, TF over GST control) | 1.03 fold enrichment (6-mer frequency, TF over GST control) | 1.09 fold enrichment (6-mer frequency, TF over GST control) | 1.1 fold enrichment (6-mer frequency, TF over GST control) | 1.06 fold enrichment (6-mer frequency, TF over GST control) | 1.12 fold enrichment (6-mer frequency, TF over GST control) | 1.03 fold enrichment (6-mer frequency, TF over GST control) | 1.11 fold enrichment (6-mer frequency, TF over GST control) | 1.15 fold enrichment (6-mer frequency, TF over GST control) |
| ACAACC | 1.34 fold enrichment (6-mer frequency, TF over GST control) | 1.27 fold enrichment (6-mer frequency, TF over GST control) | 1.19 fold enrichment (6-mer frequency, TF over GST control) | 1.19 fold enrichment (6-mer frequency, TF over GST control) | 1.19 fold enrichment (6-mer frequency, TF over GST control) | 1.26 fold enrichment (6-mer frequency, TF over GST control) | 1.26 fold enrichment (6-mer frequency, TF over GST control) | 1.23 fold enrichment (6-mer frequency, TF over GST control) | 1.19 fold enrichment (6-mer frequency, TF over GST control) | 1.17 fold enrichment (6-mer frequency, TF over GST control) | 1.26 fold enrichment (6-mer frequency, TF over GST control) | 1.28 fold enrichment (6-mer frequency, TF over GST control) | 1.18 fold enrichment (6-mer frequency, TF over GST control) | 1.22 fold enrichment (6-mer frequency, TF over GST control) | 1.29 fold enrichment (6-mer frequency, TF over GST control) | 1.28 fold enrichment (6-mer frequency, TF over GST control) |
